About 79,000 compounds went through this panel and 15% of them were active in at least one assay; those are over-represented in the sample as a whole. Active and inactive are the calls of the source. Cut-off read from the data, not from the text of the source: active = growth inhibition above about 70%; inactive = the rest.
What was measured:
[1] = NCI Yeast Anticancer Drug Screen. Data for the rad52 strain (AID 147);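 note: 0% = growth of vehicle-treated control cultures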; conditions: S. cerevisiae rad52 mutant growth inhibition, active compounds read high
How it was run: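 DNA repair-defective yeast; compound exposure; growth scored against vehicle controls.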

[2] = NCI Yeast Anticancer Drug Screen. Data for the wt1 strain (AID 149);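 note: 0% = growth of vehicle-treated wt1 cultures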; conditions: S. cerevisiae wt1 strain (SPY 50644) growth inhibition, active compounds read high
How it was run: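 wt1 strain grown with compound or vehicle; inhibition taken from the growth difference.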

[3] = NCI Yeast Anticancer Drug Screen. Data for the rad50EPP+ strain (AID 151);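 note: 0% = growth of vehicle-treated control cultures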; conditions: S. cerevisiae rad50 mutant strain, active compounds read high
How it was run: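 rad50EPP+ yeast treated with test compounds. Readout: growth vs vehicle control.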

[4] = NCI Yeast Anticancer Drug Screen. Data for the rad50 strain (AID 155);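 note: 0% = growth of vehicle-only cultures of the same strain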; conditions: S. cerevisiae rad50 strain growth inhibition, active compounds read high
How it was run: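 DNA repair mutant yeast, compound exposure, growth read-out; inhibition is taken relative to vehicle.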

[5] = NCI Yeast Anticancer Drug Screen. Data for the mec2-1 strain (AID 157); conditions: S. cerevisiae mec2-1 strain, active compounds read high
How it was run: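 Growth inhibition is read against vehicle-treated controls after compound exposure of the mec2-1 yeast strain, which is defective in DNA damage repair or cell cycle control.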

[6] = NCI Yeast Anticancer Drug Screen. Data for the rad14 strain (AID 159);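 note: 0% = growth of vehicle-treated control cultures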; conditions: S. cerevisiae rad14 strain growth inhibition, active compounds read high
How it was run: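 DNA repair-defective yeast, compound-exposed; % growth inhibition derived by comparison with vehicle-treated controls.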

[7] = NCI Yeast Anticancer Drug Screen. Data for the sgs1 mgt1 strain (AID 161);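 note: 0% = growth of cultures given vehicle only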; conditions: S. cerevisiae sgs1 mgt1 strain, active compounds read high
How it was run: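 Compounds are added to genetically altered yeast, and growth is compared with cultures given vehicle alone to give percent inhibition.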

[8] = NCI Yeast Anticancer Drug Screen. Data for the CLN2oe strain (AID 163);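 note: 0% = growth of vehicle-only control cultures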; conditions: S. cerevisiae CLN2oe strain, active compounds read high
How it was run: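 Compound-treated yeast; growth vs vehicle ctrl = % inhibition. Genetically altered strain (cell-cycle control).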

[9] = NCI Yeast Anticancer Drug Screen. Data for the cln2 rad14 strain (AID 165);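 note: 0% = growth equal to vehicle treated cultures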; conditions: S. cerevisiae cln2 rad14 strain, active compounds read high
How it was run: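 Growth inhibition, relative to vehicle-treated controls, is the read-out. The test organism is a yeast strain with defined genetic alterations, cln2 rad14.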

[10] = NCI Yeast Anticancer Drug Screen. Data for the bub3 strain (AID 167); conditions: S. cerevisiae bub3 mutant strain, active compounds read high
How it was run: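 In this screen, a yeast mutant lacking normal mitotic checkpoint function is challenged with compound. Relative growth versus vehicle gives the inhibition value.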

[11] = NCI Yeast Anticancer Drug Screen. Data for the wt2 strain (AID 169);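 note: 0% = growth of vehicle-treated yeast cultures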; conditions: S. cerevisiae wt2 strain growth inhibition, active compounds read high
How it was run: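 Compound exposure of yeast; growth compared with vehicle controls; inhibition reported.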

[12] = NCI Yeast Anticancer Drug Screen. Data for the mlh1 strain (AID 171);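 note: 0% = growth of vehicle-treated control cultures of the same strain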; conditions: S. cerevisiae mlh1 strain growth inhibition, active compounds read high
How it was run: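 Compounds are applied to a genetically altered yeast strain, and its growth is compared with that of vehicle-treated cultures to give percent inhibition.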

[13] = NCI Yeast Anticancer Drug Screen. Data for the sgs1 strain (AID 173);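 note: 0% = growth of vehicle-only control cultures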; conditions: S. cerevisiae sgs1 mutant, active compounds read high
How it was run: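 Compounds applied to genetically altered yeast; growth compared with vehicle-treated cultures to give % inhibition.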

[14] = NCI Yeast Anticancer Drug Screen. Data for the mlh1 rad18 strain (AID 175); conditions: S. cerevisiae mlh1 rad18 strain growth inhibition, active compounds read high
How it was run: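 Cells of a genetically altered yeast strain, deficient in DNA damage repair, were treated with compound. Their growth was then compared with that of vehicle-treated cultures to give inhibition.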

[15] = NCI Yeast Anticancer Drug Screen. Data for the rad18 strain (AID 177); conditions: S. cerevisiae rad18 mutant growth inhibition, active compounds read high
How it was run: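 Compounds are applied to a repair-deficient yeast strain, and growth is compared with that of vehicle-treated cultures to give percent inhibition.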

[16] = at 5.0 µM (retest, dose inferred, filed as 0.5)
[17] = at 50.0 µM (retest, dose inferred, filed as 5.0)

Measured: growth inhibition

NP1(Oc2ccc(F)cc2)=NP(N)(Oc2ccc(F)cc2)=NP(Oc2ccc(F)cc2)(Oc2ccc(F)cc2)=N1 (stereo unspecified)
inactive: [1]; at 1.2 µM -1% | [1]; at 3.7 µM 7% | [2]; at 1.2 µM -2% | [2]; at 3.7 µM 0% | [2]; at 11.0 µM 20% | [2]; at 33.0 µM 41% | [2]; at 100.0 µM 48% | [3]; at 1.2 µM -6% | [3]; at 3.7 µM -2% | [3]; at 11.0 µM 2% | [3]; at 33.0 µM 4% | [3]; at 100.0 µM 1% | [4]; at 1.2 µM 4% | [4]; at 3.7 µM 5% | [4]; [16] 21% | [4]; [17] 64% | [5]; at 1.2 µM 1% | [5]; at 3.7 µM 3% | [5]; [16] 12% | [5]; at 11.0 µM 26% | [5]; at 33.0 µM 28% | [5]; [17] 19% | [6]; at 1.2 µM -2% | [6]; at 3.7 µM 1% | [6]; at 11.0 µM 6% | [6]; at 33.0 µM 15% | [7]; [16] 1% | [7]; [17] 28% | [8]; at 1.2 µM 0% | [8]; at 3.7 µM -3% | [8]; at 11.0 µM 17% | [8]; at 33.0 µM 53% | [9]; [16] 5% | [9]; [17] 54% | [10]; at 1.2 µM 1% | [10]; at 3.7 µM -1% | [10]; [16] 8% | [10]; at 11.0 µM 53% | [10]; at 33.0 µM 23% | [10]; [17] 35% | [11]; at 1.2 µM 0% | [11]; at 3.7 µM 7% | [11]; at 11.0 µM -1% | [11]; at 33.0 µM 22% | [11]; at 100.0 µM 50% | [12]; at 1.2 µM 0% | [12]; at 3.7 µM -2% | [12]; at 11.0 µM 1% | [12]; at 33.0 µM 15% | [13]; at 1.2 µM -3% | [13]; at 3.7 µM 0% | [13]; at 11.0 µM 12% | [13]; at 33.0 µM 51% | [14]; [16] 17% | [15]; at 1.2 µM -1% | [15]; at 3.7 µM 14% | [15]; at 11.0 µM 63%
active: [1]; at 11.0 µM 74% | [1]; at 33.0 µM 71% | [1]; at 100.0 µM 96% | [4]; at 11.0 µM 95% | [4]; at 33.0 µM 96% | [4]; at 50.0 µM 94.8% | [4]; at 100.0 µM 96% | [5]; at 50.0 µM 84.7% | [5]; at 100.0 µM 94% | [6]; at 100.0 µM 88% | [7]; at 50.0 µM 97.9% | [8]; at 100.0 µM 94% | [9]; at 50.0 µM 97% | [10]; at 50.0 µM 87.5% | [10]; at 100.0 µM 96% | [12]; at 100.0 µM 84% | [13]; at 100.0 µM 95% | [14]; [17] 86% | [14]; at 50.0 µM 88.2% | [15]; at 33.0 µM 83% | [15]; at 100.0 µM 97%

Cc1c2cc[n+](CCN3CCCCC3)cc2c(C)c2c1[nH]c1ccc(O)cc12
inactive: [1]; at 1.2 µM 19% | [1]; at 3.7 µM 44% | [2]; at 1.2 µM 2% | [2]; at 3.7 µM 2% | [2]; at 11.0 µM 5% | [2]; at 33.0 µM 6% | [2]; at 100.0 µM 29% | [3]; at 1.2 µM 4% | [3]; at 3.7 µM 16% | [3]; at 11.0 µM 62% | [4]; at 1.2 µM 17% | [4]; at 3.7 µM 47% | [4]; [16] 36% | [5]; at 1.2 µM -2% | [5]; at 3.7 µM 3% | [5]; [16] 25% | [5]; at 11.0 µM 5% | [5]; at 33.0 µM 15% | [5]; [17] 4% | [5]; at 50.0 µM 57.5% | [6]; at 1.2 µM 1% | [6]; at 3.7 µM 12% | [6]; at 11.0 µM 1% | [6]; at 33.0 µM 14% | [7]; [16] 2% | [7]; [17] 38% | [8]; at 1.2 µM -3% | [8]; at 3.7 µM -3% | [8]; at 11.0 µM -3% | [8]; at 33.0 µM 4% | [9]; [16] 5% | [9]; [17] 6% | [9]; at 50.0 µM 30.1% | [10]; at 1.2 µM -20% | [10]; at 3.7 µM 5% | [10]; [16] 16% | [10]; at 11.0 µM -4% | [10]; at 33.0 µM -5% | [10]; [17] 28% | [11]; at 1.2 µM 5% | [11]; at 3.7 µM 4% | [11]; at 11.0 µM 5% | [11]; at 33.0 µM 12% | [12]; at 1.2 µM -5% | [12]; at 3.7 µM -4% | [12]; at 11.0 µM 0% | [12]; at 33.0 µM 8% | [13]; at 1.2 µM -1% | [13]; at 3.7 µM -2% | [13]; at 11.0 µM 1% | [13]; at 33.0 µM 12% | [14]; [16] 3% | [14]; [17] 25% | [15]; at 1.2 µM -2% | [15]; at 3.7 µM -5% | [15]; at 11.0 µM -4% | [15]; at 33.0 µM -4% | [15]; at 100.0 µM 41%
active: [1]; at 11.0 µM 81% | [1]; at 33.0 µM 93% | [1]; at 100.0 µM 98% | [3]; at 33.0 µM 89% | [3]; at 100.0 µM 96% | [4]; at 11.0 µM 74% | [4]; at 33.0 µM 91% | [4]; [17] 97% | [4]; at 50.0 µM 97.8% | [4]; at 100.0 µM 98% | [5]; at 100.0 µM 98% | [6]; at 100.0 µM 93% | [7]; at 50.0 µM 89.2% | [8]; at 100.0 µM 72% | [10]; at 50.0 µM 90.5% | [10]; at 100.0 µM 97% | [11]; at 100.0 µM 96% | [12]; at 100.0 µM 97% | [13]; at 100.0 µM 94% | [14]; at 50.0 µM 81.8%
